# HT1080-NT tox: kills 2HG-producing HT-1080-NT fibrosarcoma cells; Potency, µM (top dose mostly 46.1 µM), most hits filed as cytotoxic; 360,000 compounds, 1.6% hits; HT-1080-NT fibrosarcoma viability, CellTiter-Glo ATP luminescence, 48 h;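 further: NT is the 2HG producing partner of a matched IDH1 knockdown line; nearly all actives have a fitted effect of over 55% in size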
#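 Compounds were tested in concentration-response format on HT-1080-NT cells for 48 hours at 37 degrees C. Cell viability came from CellTiter-Glo luminescence; curves were classified by r2, response magnitude and activity.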
# TDP1 cell CPT: growth inhibition of DT40 Tdp1-/-;hTDP1 cells with camptothecin (screen for TDP1 inhibitors); chicken DT40 Tdp1-/-;hTDP1 cells + 20 nM CPT, ATP luminescence, 48 h; Potency, µM (highest dose often 46.2 µM), hits mostly inhibitors; 420,000 compounds, 12% hits; further: nearly all actives have a fitted effect of over 55% in size
#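 Chicken DT40 Tdp1-/- cells stably complemented with human TDP1 were seeded at 400 cells/well in medium containing 20 nM camptothecin, exposed to pin-transferred compounds, and grown at 37 °C for at least 48 hr. Viability was read as ATP luminescence.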
# TGFb inhibitor: inhibitors of TGF-b signaling | HepG2 CAGA-GFP TGF-b/SMAD3 reporter, GFP fluorescence, 18 h; TGF-beta stimulated, 500 pg/mL final | Potency, µM (series often up to 46.1 µM), most hits filed as inhibitors | 410,000 compounds, 1.2% hits | AID 588855; further: nearly all actives have a fitted effect of over 65% in size
#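 GFP signal (ex488/em500-530) from TGF-beta-stimulated HEPG2 CAGA-GFP cells, 500 pg/mL final, 18 h at 37 degrees C in DMEM plus 1% FBS, normalized to unstimulated and DMSO-stimulated controls.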
# TDP1 cell noCPT: qHTS for Inhibitors of human tyrosyl-DNA phosphodiesterase 1 (TDP1): qHTS in cells in absence of CPT; DT40 Tdp1-/- hTDP1 cells, no CPT, ATP luminescence, 48 h; Potency, µM (titrated, usually from 46.2 µM), most hits filed as inhibitors; 420,000 compounds, 15% hits; AID 686978, 2013; further: nearly all actives have a fitted effect of over 55% in size
#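 A cellular qHTS used chicken DT40 cells lacking endogenous Tdp1 but carrying stably transfected human TDP1. Compounds were applied without camptothecin, and cell growth kinetics were judged by ATP-dependent luminescence after ≥48 hr.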
# HT1080 IDH1KD tx: HT-1080 IDH1 knockdown cell toxicity (counter line). HT-1080 IDH1 knockdown viability, ATP luminescence, 48 h. Potency, µM (series often up to 46.1 µM), usual class: cytotoxic. 360,000 compounds, 2% hits. AID 686971
#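 Assay cells: HT-1080 with IDH1 knockdown, 750 per well, RPMI/5% FBS. Exposure: 48 h at 37 °C following 2 h pre-incubation. Read: CellTiter-Glo luminescence; fitted concentration-response, curve class assigned.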
# HepG2 viability: HepG2 cytotoxicity, counter-screen for TGF-b inhibitors; 410,000 compounds, 0.76% hits; Potency, µM (titrated, usually from 46.1 µM), most hits filed as cytotoxic; HepG2 CAGA-GFP viability, ATP luminescence, 18 h
#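 HepG2 CAGA-GFP cells (1000/well, DMEM with 1% FBS) received compound, then TGF-beta at 500 pg/mL final, and were incubated 18 hours at 37 degrees C. Viability was read by CellTiter-Glo luminescence. Media-only wells were set as complete cell-killing and DMSO as no toxicity.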
# Hits are given with their value; i = inactive; ? = inconclusive; nt = not tested or not shown; ! = not active in a repeat; [ ] = dose if it differs, or a comment. Hits are enriched below; roughly 17% of the tested compounds scored in any of these assays. The call rests on the fitted dose curve; in most records, active means well fitted curve in the direction sought with a large enough effect; inconclusive means small, poorly fitted or top-dose-only effect, or another doubt; inactive means no such curve, though single readings can be large; an effect the other way counts as inactive or inconclusive.
SMILES,HT1080-NT tox,TDP1 cell CPT,TGFb inhibitor,TDP1 cell noCPT,HT1080 IDH1KD tx,HepG2 viability
CCC(=O)N1CCN(c2ccc(NC(=O)COc3ccccc3Cl)cc2)CC1,?,16µM,?,26µM,i,i
Cc1onc(-c2ccccc2)c1NC(=O)N(CCC(=O)O)Cc1ccccc1,i,i,i,i,?,i
Nc1ccc(N2CCCC2)c(S(=O)(=O)Nc2cccc(C(F)(F)F)c2)c1,i,?,i,29µM,i,i
CC(C)CN1CC2(CCN(S(=O)(=O)c3ccccc3)CC2)C1,nt,i,nt,i,nt,nt
Cc1cccc(N2CCN(C(=S)c3ccc4c(c3)OCO4)CC2)c1,i,6.5µM,i,5.8µM,?,i
C=C1c2ccccc2NC(=S)N1Cc1ccc2c(c1)OCO2,i,i,?,4.1µM,i,i
CC(C)CC(NC(=O)OCc1ccccc1)C(=O)NC(Cc1c[nH]c2ccccc12)C(=O)O (stereo not drawn),?,i,i,i,i,i
COC(=O)C1=C(CSc2nc3ccccc3s2)NC(=O)NC1c1ccc(F)cc1 (stereo not drawn),i,?,i,?,i,i
CCN(CC)CCN(C(=O)c1ccc2c(c1)OCCO2)c1nc2c(Cl)cccc2s1,i,18µM,i,?,i,i
Cc1ccc(NC(=O)Cn2nc(-c3ccccc3)nc(Cc3ccccc3)c2=O)cc1,nt,i,i,i,nt,i
CC(C)(C)n1ncc(Oc2ccccc2[N+](=O)[O-])c(Cl)c1=O,i,?,i,23.1µM,i,i
CCc1nn(-c2ccccc2)c2nc(-c3ccccc3OC)c3cc(OC)c(OC)cc3c12,nt,18.4µM,i,16.4µM,nt,i
CC1=NN(c2ccccc2)C(=O)C1C(=O)C(=O)Nc1ccc(F)cc1 (stereo not drawn),i,?,i,?,i,i
NS(=O)(=O)c1ccc(CNC(=O)c2ccc(S(=O)(=O)NCc3ccco3)cc2)cc1,i,i,i,i,i,i
O=C(/C=C/c1ccccc1[N+](=O)[O-])N1CCN(c2ccc(F)cc2)CC1,i,i,i,i,i,i
O=C(NN=C(c1ccccc1)c1ccccc1)C(CCl)C1CCCCC1 (stereo not drawn),i,i,i,i,i,i
CCOC(=O)N1CCN(CC(=O)Nc2nc3ccc(OC)cc3s2)CC1,i,?,i,?,i,i
CCN(C(=O)COC(=O)c1c(C)nn(-c2ccccc2)c1C)C1CCS(=O)(=O)C1 (stereo not drawn),i,i,i,i,i,i
CC1(C)N=C(N)NC(Nc2ccccc2)=N1,8.2µM,?,i,?,?,i
COc1ccc(/C=N/NC(=O)c2cccnc2)cc1CSc1ccccn1,23.1µM,6.51µM,i,6.51µM,11.6µM,i
Cc1cccc(C(O)c2ncc(-c3ccc(F)cc3)[nH]2)c1C (stereo not drawn),i,?,i,?,i,i
CCOCCOc1nc2c(c(=O)n(C)c(=O)n2C)n1Cc1ccc(C)cc1,i,?,i,8.2µM,i,i
CCN(CC)c1nc(-c2cccc(OC)c2O)nc2ccccc12,i,18µM,?,23µM,?,i
Nc1nc(SCCO)[nH]c(=O)c1NC(=O)c1ccccc1F,?,i,?,i,i,i
CCOC(=O)C(CC)n1nnc2sc(-c3ccccc3)cc2c1=O (stereo not drawn),nt,26µM,i,15µM,nt,i
SMILES,HT1080-NT tox,TDP1 cell CPT,TGFb inhibitor,TDP1 cell noCPT,HT1080 IDH1KD tx,HepG2 viability
N#CC1=C(N)N2C(=C(C#N)C13CCCCC3)SC1CCCCC12O (stereo not drawn),i,10µM,i,13µM,i,i
CC1CCC2(CC1)NC(=O)N(CC(=O)c1cn(CCC#N)c3ccccc13)C2=O (stereo not drawn),i,i,i,i,i,i
CCc1ccccc1N(C)C(=O)Nc1cn(CC(C)C)c(=O)c2ccccc12,nt,14.6µM,i,23.1µM,nt,i
CCCn1c(NC(=O)c2ccc([N+](=O)[O-])o2)nc2ccccc21,i,20.6µM,i,?,?,i
CCOC(=O)N1CCN(Cc2nc3cc(NC(=O)CC)ccc3n2C)CC1,i,i,i,i,i,i
CC(C)C(NC(=O)c1ccccc1)C(=O)N1CCN(C/C=C/c2ccccc2)CC1 (stereo not drawn),i,?,i,?,i,i
O=C1Nc2ccccc2SC(c2ccccc2)C1O (stereo not drawn),i,23µM,i,?,i,i
C=CCn1c(SCC(=O)NCC2CCCO2)nnc1-c1ccncc1 (stereo not drawn),i,i,i,i,i,i
CCc1ccc(CNC(=O)C2CCCN(c3nn4cc(-c5ccc(F)cc5)nc4s3)C2)cc1 (stereo not drawn),nt,16µM,i,16µM,nt,i
CSc1oc(-c2ccccc2)nc1S(=O)(=O)c1ccc(F)cc1,i,i,?,i,i,i
CC1(C)[C@@H]2CC[C@@]1(C)C(=O)C2,nt,8.41µM!,nt,3.35µM!,nt,nt
CCOc1ccc(NC(=O)Nc2ccccc2SC)cc1,i,?,i,23µM,i,i
Oc1ccc(C[C@H]2CN([C@@H](Cc3ccc(O)cc3)CN3CCC[C@@H]3CN3C(=S)NC[C@@H]3Cc3ccccc3)C(=S)N2CCc2ccccc2)cc1,?,9.2µM,?,10µM,?,i
Cc1ccc(NC(=O)c2cnc(N3CCN(c4ccccn4)CC3)c3ccccc23)c(Br)c1,i,15µM,i,13µM,?,i
CC(OC(=O)c1ccc(S(=O)(=O)N2CCCCC2)cc1)C(=O)NC1CCCCC1C (stereo not drawn),i,i,i,i,i,i
Cc1ccc(C)c(S(=O)(=O)N2CCN(C(=O)[C@H](C)N3C(=O)C4CC=CCC4C3=O)CC2)c1 (stereo partly drawn),i,i,i,i,i,i
CC(=O)c1cccc(-c2ccc3c(c2)C(C)(Cc2ccccc2C#N)C(=O)N3)c1 (stereo not drawn),i,16µM,i,?,i,i
COc1ccc(Cl)cc1N(CC(=O)N1CCCC1)S(=O)(=O)c1ccc(C)cc1,i,?,i,?,i,i
CC[n+]1c(/C=C(\C)SC)sc2ccccc21,i,9.2µM,i,8.2µM,i,i
